Measurements: PubChem BioAssay AID652105 (National Center for Advancing Translational Sciences (NCATS), 2013)
The whole screen tested about 330,000 compounds, of which about 4,100 (1.2%) were called active. Not shown: some 2% with an inconclusive outcome. Rule for the calls: active = max response of -50% or lower; inconclusive = between -30% and -50%; inactive = -30% or higher. The entries come from a sample that favours actives as a whole.
% is set by controls: 0 for no effect and ±100 for the full control effect.
Note: value at the top dose of about 77 µM.

The compounds below were run against Phosphatidylinositol 5-phosphate 4-kinase type-2 alpha (Homo sapiens) (UniProt P48426) (assay: qHTS for Inhibitors of phosphatidylinositol 5-phosphate 4-kinase (PI5P4K)). Conditions: PI5P4Kalpha enzyme, ADP-Glo luminescence, 60 min; hits give low values.
Sequence of Phosphatidylinositol 5-phosphate 4-kinase type-2 alpha (Homo sapiens) (P48426 whole entry, looked up): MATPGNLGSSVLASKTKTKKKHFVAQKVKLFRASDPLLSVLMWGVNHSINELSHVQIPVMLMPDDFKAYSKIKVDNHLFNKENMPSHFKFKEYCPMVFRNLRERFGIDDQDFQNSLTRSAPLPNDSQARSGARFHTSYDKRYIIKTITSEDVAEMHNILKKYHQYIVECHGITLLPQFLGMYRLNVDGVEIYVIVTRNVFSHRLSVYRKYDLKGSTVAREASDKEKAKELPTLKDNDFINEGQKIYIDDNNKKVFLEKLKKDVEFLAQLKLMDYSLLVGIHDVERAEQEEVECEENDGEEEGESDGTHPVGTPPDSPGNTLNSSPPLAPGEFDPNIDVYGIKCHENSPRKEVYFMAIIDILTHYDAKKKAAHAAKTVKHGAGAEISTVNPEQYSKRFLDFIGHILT
In short: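 Enzyme plus substrate dispensed, test compounds pinned in, then ATP (5 microM final) added. After 60 min at RT, ADP-Glo reagent 1 for 45 min and reagent 2 for 30 min preceded luminescence imaging.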
In the case of `Cc1cc(Br)ccc1NC(=O)CCCOc1cc(=O)n(C)c2ccccc12`, the max response is reported as 3.17% (inactive).
With `COc1cc(NC(=O)COc2ccccc2Cl)ccc1NC(=O)C(C)C` the max response was -11.3% (inactive).
For `COc1ccc(CNC(=O)c2ccc(-c3cccnc3)c3ccoc23)cc1OC`, the max response was 0.62% (inactive).
In the case of `COc1ccc(/C=N/NC(=O)c2ccc3c(c2)OCCO3)c(OC)c1`, the max response is reported as 3.95% (inactive).
In the case of `CC(C)C[C@H]1CNC(=S)N1C[C@H]1CCCN1C[C@H](Cc1ccc(O)cc1)N1C[C@H](Cc2ccc(O)cc2)N(CC2CCCCC2)C1=S`, the max response is reported as -6.15% (inactive).
For `CCOC(=O)c1c(NC(=S)NC(=O)/C=C/c2cccs2)sc(C)c1C`, the max response was -4.36% (inactive).
With `O=C(CCc1ccccc1)Nc1nn[nH]n1` the max response was -6.47% (inactive).
`COc1cc(/C=N/O)cc(Br)c1OCc1cccc(Cl)c1` was tested, and the max response was 39.6% (inactive).
For `C=CCc1cccc(/C=N/NC(=O)COc2ccc(-n3cnnn3)cc2)c1O`, the max response was -0.249% (inactive).
In the case of `COc1cccc(/C=N/Nc2ccc(S(=O)(=O)Nc3ccccc3C(=O)O)cc2[N+](=O)[O-])c1O`, the max response is reported as -74.4% (active).
In the case of `COC1=C/C(=C/c2c(N)n3nc(CC(=O)N4CCOCC4)sc3nc2=O)C=CC1=O`, the max response is reported as -79.3% (active).
For `COc1ccc(NC(=O)C2Cc3c(-c4cccc(NC(C)=O)c4)ccnc3O2)cc1OC` (centres undefined), the max response was -8.09% (inactive).
`O=C(Nc1ccccc1)C1CCN(C(=O)c2ccc(Br)cc2)CC1` was tested, and the max response was -5.42% (inactive).
For `CCOC(=O)C1=CC[C@@H](c2ccccc2)N(S(=O)(=O)c2ccc(C)cc2)[C@H]1c1ccc(CC)cc1`, the max response was 6.84% (inactive).
For `CC1CCN(c2ccc3c(c2)S(=O)(=O)c2cc(C(=O)O)ccc2C3=O)CC1`, the max response was -56.6% (active).
With `CCOC(=O)c1ccc(Nc2cc3ccccc3c(=O)[nH]2)cc1` the max response was 3.2% (inactive).
In the case of `CCOC(=O)/C(N=Nc1cc(C(=O)O)cc(C(=O)O)c1)=C(\O)CCl`, the max response is reported as -52.4% (active).
In the case of `CCN(CC)c1ccc(C(=O)N/N=C/c2ccc(N3CCOCC3)cc2)cc1`, the max response is reported as -1.97% (inactive).
In the case of `CC(C)Cc1ccc(-c2cc3nc(NCc4cccc(Cl)c4)ccn3n2)cc1`, the max response is reported as 47.1% (inactive).
With `Cc1cccc(C)c1-n1nnnc1C1(C)CCC(=O)N1CCOc1ccccc1` (centres undefined) the max response was 6.34% (inactive).
`CN1CCN(c2ccc(NC(=O)c3cc(Cl)c4c(c3)OCCO4)cc2)CC1` was tested, and the max response was 3.06% (inactive).
`CC(=O)c1cc(-c2ccccc2)[nH]c1N1CCCC1` was tested, and the max response was -3.68% (inactive).
`COc1cc(N2C(=O)CSC2=S)cc(OC)c1OC` was tested, and the max response was 0.509% (inactive).
With `Cc1ccc(NC(=O)Cn2sc3ccccc3c2=O)cc1` the max response was -87% (active).
